Assay outcomes deposited in PubChem BioAssay by National Center for Advancing Translational Sciences (NCATS).
Rows were chosen to be rich in hits. Some 7.1% of all compounds tested hit in one or more screens of this group.
MCF10A rereplic – A quantitative high throughput screen for small molecules that induce DNA re-replication in MCF 10a normal breast cells | MCF 10A DNA re-replication, Hoechst nuclear intensity, 48 h | Potency, µM (series often up to 46.1 µM), without a hit: top-dose activity, positive = re-replication, usual class: activators | 350,000 compounds, 2.9% hits; also: potency is read from the fitted curve at half-maximal effect; % of control where 0% means no effect; nearly all actives have a fitted effect of over 50% in size
PINK1 modulator – A Quantitative High throughput Screen to Identify Chemical Modulators of PINK1 Expression | PINK1 immunofluorescence, high-content cytometry, 24 h | Potency, µM (titrated, usually from 76.6 µM), for inactives: top-dose activation (PINK1 increase), most hits filed as activators | 410,000 compounds, 0.2% hits | AID 624263, 2012; active = well fitted activation curve with a large enough effect; inconclusive = small, poorly fitted or top-dose-only effect; cell line not stated here; also: potency is read from the fitted curve at half-maximal effect; % of control where 0% means no effect; nearly all actives have a fitted effect of over 65% in size
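Compound titrations (5 concentrations, 24 h) on a stable cell line; DMSO and CCCP controls. Endpoint: fixed-cell PINK1 immunofluorescence with mitochondrial, cell and nuclear markers, scanned by microplate cytometer.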
SW480 rereplic – A quantitative high throughput screen for small molecules that induce DNA re-replication in SW480 colon adenocarcinoma cells; SW480 DNA re-replication, Hoechst DNA content imaging, 48 h; 340,000 compounds, 1.8% hits; AID 624297, 2012; Potency, µM (titrated, usually from 46.1 µM), for inactives: at the top dose re-replication activation, hits mostly activators; also: potency is read from the fitted curve at half-maximal effect; % of control where 0% means no effect; nearly all actives have a fitted effect of over 55% in size
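Readout is total intensity of Hoechst-stained nuclei, excited at 405 nm and collected at 500-530 nm. Compound treatment lasted 48 hr at 37 C in 5% CO2 before staining.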
IL-1B inflam inh – qHTS for Inhibitors of Inflammasome Signaling: IL-1-beta AlphaLISA Primary Screen | THP-1 LPS/ATP IL-1B secretion, AlphaLISA, 16 h; stronger effect = lower value | activity change, % at 57.5 µM | 360,000 compounds, 4.7% hits; in the data active = activity change below about -50%; inconclusive = mostly about -30% to -49%; also: % is scaled to controls: 0 for no effect and ±100 for the full control effect
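Secreted IL-1B measured by AlphaLISA bead assay after 16 h compound exposure of THP-1 cells; compounds (final up to 57.5 uM) added 1 h before LPS (250 ng/mL) and ATP (1.25 mM) stimulation; lower signal means less secretion.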
ATXN2 expr inh – Primary qHTS for Inhibitors of ATXN expression | HEK-293 ATXN2-luciferase reporter, luminescence, 24 h | Potency, µM (titrated, usually from 57 µM), inactives show at the top dose activity change, negative = inhibition, hits mostly inhibitors | 360,000 compounds, 0.72% hits | AID 1745845, 2022; also: potency is read from the fitted curve at half-maximal effect; % is scaled to controls: 0 for no effect and ±100 for the full control effect; nearly all actives have a fitted effect of over 55% in size
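ATXN2-luciferase reporter cells (luciferase flanked by upstream and downstream ATXN2 gene portions) were treated 24 h at 37 °C with compounds at up to 57 uM. SteadyGlo luminescence gave expression; GF-AFC fluorescence gave viability.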
S2 tox – Viability Counterscreen for Primary qHTS for Inhibitors of ATXN expression; S2 cells (HEK-293 line with an ATXN2-luciferase reporter) viability, CellTiter-Fluor protease fluorescence, 24 h; Potency, µM (top dose mostly 56.7 µM), most hits filed as cytotoxic; 400,000 compounds, 0.49% hits; AID 651635, 2014; also: potency is read from the fitted curve at half-maximal effect; nearly all actives have a fitted effect of over 40% in size
Starred values were filed as active, the others as inactive; [ ] = dose if it differs, or a comment. Unless noted, calls follow the shape of the dose curve; as a rule, active = well fitted curve in the direction sought with a large enough effect; inconclusive = small, poorly fitted or top-dose-only effect, or another doubt; inactive = no such curve, though single readings can be large; an effect the other way counts as inactive or inconclusive.

`CCOC(=O)c1ccc(NC(=O)c2nc[nH]c2C(=O)N[C@@H](Cc2ccccc2)C(=O)OC(C)(C)C)cc1` gave MCF10A rereplic -1%, PINK1 modulator inconclusive, SW480 rereplic inconclusive, IL-1B inflam inh -73*, ATXN2 expr inh inconclusive and S2 tox inconclusive.
O=C(Nc1ccccc1)Nc1cc(OCC(F)(F)F)cc(OCC(F)(F)F)c1 was read as MCF10A rereplic 21µM*, PINK1 modulator 2%, SW480 rereplic 15%, IL-1B inflam inh -103*, ATXN2 expr inh -10%[11.3 µM] and S2 tox inactive.
For CCOC(=O)C1(Cc2ccccc2)CCN(Cc2cccc3c2OCO3)CC1 the results were MCF10A rereplic inconclusive, PINK1 modulator 5%, SW480 rereplic 6%, IL-1B inflam inh -53*, ATXN2 expr inh -32% and S2 tox inactive.
For COC(=O)c1ccc(NC(=O)c2nc(SCc3ccccc3F)ncc2Cl)cc1 the results were PINK1 modulator 2%.
For O=C(Nc1cc(C(=O)NC2CCOCC2)c2c(c1)ncn2C1CCCC1)c1ccccc1 the results were PINK1 modulator -1% and S2 tox inactive.
Screening Cc1ccc(C)c2sc(NC(=O)C3CC3)nc12 returned MCF10A rereplic -3%, PINK1 modulator 4%, SW480 rereplic -4%, IL-1B inflam inh -3, ATXN2 expr inh -22% and S2 tox inconclusive.
For CN(Cc1cccc2ccccc12)C(=O)c1cc(COc2c(F)cccc2F)on1 the results were MCF10A rereplic -14%, PINK1 modulator 0%, SW480 rereplic 6%, IL-1B inflam inh inconclusive and S2 tox inactive.
Screening N#C/C=C/C(=C\Nc1ccc(Cl)cc1)S(=O)(=O)c1ccccc1 returned MCF10A rereplic inconclusive, PINK1 modulator 0%, SW480 rereplic 8%, IL-1B inflam inh inconclusive, ATXN2 expr inh -22% and S2 tox inactive.
Screening c1ccc(CNc2nc(NCCc3ccncc3)c3sccc3n2)cc1 returned PINK1 modulator -1%, IL-1B inflam inh -98*, ATXN2 expr inh 0% and S2 tox inconclusive.
`CCOC(=O)N1CCc2c(sc(NCc3ccc(OCC)cc3)c2C(=O)Nc2ccc(OC)cc2OC)C1` gave PINK1 modulator 0%, ATXN2 expr inh 13µM* and S2 tox inactive.
Screening CN(c1ccccc1)c1ccc(/C=C(\C#N)c2nnc3n2CCCCC3)cc1[N+](=O)[O-] returned MCF10A rereplic inconclusive, PINK1 modulator -2%, SW480 rereplic -5%, IL-1B inflam inh -106*, ATXN2 expr inh 13% and S2 tox inactive.
For CC(=Cc1ccccc1)C(=O)c1ccccc1 the results were PINK1 modulator 2%, IL-1B inflam inh 35 and S2 tox inactive.
For Cc1cccc(C(=O)OCC(=O)N2CC(=O)Nc3ccccc32)c1C the results were MCF10A rereplic 5%, PINK1 modulator -1%, SW480 rereplic inconclusive, IL-1B inflam inh 13, ATXN2 expr inh -16% and S2 tox inactive.
For N#C/C(=C\c1c(N2CCCCCC2)nc2ccccn2c1=O)C(=O)NC1CCS(=O)(=O)C1 (stereo unspecified) the results were MCF10A rereplic 1%, PINK1 modulator 2%, SW480 rereplic -6%, IL-1B inflam inh -11, ATXN2 expr inh 2% and S2 tox inactive.
For Cc1ccc(/C=C2/CCc3c([nH]c4ccccc34)C2=O)cc1 the results were MCF10A rereplic 1%, PINK1 modulator 12%, SW480 rereplic 1%, IL-1B inflam inh 1, ATXN2 expr inh 88% and S2 tox inactive.
`CCCOc1ccc(N2C(=O)CC(N3CCOCC3)C2=O)cc1` (stereo unspecified) gave MCF10A rereplic 2%, PINK1 modulator 5%[38.3 µM], SW480 rereplic 7%, IL-1B inflam inh 28, ATXN2 expr inh 3% and S2 tox inactive.
COc1ccc(-c2cc(C(F)(F)F)n3nc(C(=O)O)c(Cl)c3n2)cc1OC was read as PINK1 modulator 0%.
`CN1CCCC(CC2Oc3ccccc3Sc3ccccc32)C1` (stereo unspecified) gave MCF10A rereplic inconclusive, PINK1 modulator -4%, SW480 rereplic inconclusive, IL-1B inflam inh -73*, ATXN2 expr inh inconclusive and S2 tox inconclusive.
Screening O=C(Nc1cccc2c1CCCC2)c1ccc(Cl)c([N+](=O)[O-])c1 returned MCF10A rereplic inconclusive, PINK1 modulator -1%, SW480 rereplic inconclusive, IL-1B inflam inh -73*, ATXN2 expr inh -8% and S2 tox inactive.
For Cc1ccc(N(Cc2cccs2)C(=O)c2ccc(OC(C)C)cc2)cc1 the results were PINK1 modulator 3%.
`O=C(CC(c1ccccc1)c1ccccc1)Nc1ccc(Cl)cn1` gave MCF10A rereplic inconclusive, PINK1 modulator 1%, SW480 rereplic inconclusive, IL-1B inflam inh 6, ATXN2 expr inh -31% and S2 tox inactive.
For Cc1ccc2oc(C(=O)NCc3ncc(C)[nH]3)c(C)c2c1 the results were MCF10A rereplic inconclusive, PINK1 modulator 4%, SW480 rereplic 16µM*, IL-1B inflam inh -10, ATXN2 expr inh 4% and S2 tox inactive.
`COc1ccc(CNC(=O)c2csc(Cc3ccc(Cl)cc3)n2)cc1` gave MCF10A rereplic inconclusive, PINK1 modulator -3%, SW480 rereplic 9%, IL-1B inflam inh -55*, ATXN2 expr inh 6% and S2 tox inactive.
Screening Oc1ccc(/C=N/N2CCN(C3c4ccccc4-c4ccccc43)CC2)c(O)c1 returned MCF10A rereplic 6.5µM*, PINK1 modulator 8%, SW480 rereplic inconclusive, IL-1B inflam inh -5, ATXN2 expr inh inconclusive and S2 tox inconclusive.
CC(C)(C)OC(=O)N1CCC[C@H]1C(=O)O was read as MCF10A rereplic 24%, PINK1 modulator 0%, SW480 rereplic -21%, IL-1B inflam inh 9, ATXN2 expr inh 0% and S2 tox inactive.
Screening CC(C)(C)NC(=O)/C(=C/c1ccco1)c1ccccc1 returned MCF10A rereplic 0%, PINK1 modulator -2%, SW480 rereplic -1%, IL-1B inflam inh -4, ATXN2 expr inh 5% and S2 tox inactive.
Screening COc1ccc(-c2ccc(CCC(=O)O)o2)cc1 returned MCF10A rereplic inconclusive, PINK1 modulator 3%, SW480 rereplic inconclusive, IL-1B inflam inh inconclusive, ATXN2 expr inh -15% and S2 tox inconclusive.
O=C(Nc1ccc(-n2cccn2)cc1)C1CCCCN1Cc1cccc2c1OCO2 (stereo unspecified) was read as MCF10A rereplic 3.7µM*, PINK1 modulator 3%, SW480 rereplic inconclusive, IL-1B inflam inh 28 and S2 tox inactive.
For O=C(c1ccc(F)cc1)N1CCN=C1c1ccccc1 the results were MCF10A rereplic inconclusive, PINK1 modulator 6%, SW480 rereplic 13µM*, IL-1B inflam inh 0, ATXN2 expr inh -12% and S2 tox inactive.
